KB-V1 cytotox = KB-V1 MDR subline cytotoxicity; 3.4% of 400,000 active; KB-V1 MDR cells viability, CellTiter-Glo, 72 h; AID 1347076; Potency, µM (series often up to 46.1 µM), usual class: cytotoxic; also: nearly all actives have a fitted effect of over 60% in size
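Cytotoxicity toward P-gp-expressing KB-V1 cells was determined as loss of CellTiter-Glo luminescence after 72 h at 37 degrees C. Compounds were tested in quantitative HTS format across a concentration range, with curves fitted to normalized data.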
KB-3-1 tox = KB-3-1 parental cell cytotoxicity; KB-3-1 viability, CellTiter-Glo ATP luminescence, 72 h; Potency, µM (top dose mostly 46.1 µM), usual class: cytotoxic; 1.4% of 400,000 active; also: nearly all actives have a fitted effect of over 60% in size
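Here the drug-naive KB-3-1 line serves as comparator for MDR sub-line selectivity; cells received compound titrations, 72 h at 37 °C, then CellTiter-Glo readout.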
TDP1 cell CPT = DT40-hTDP1 cell growth loss with CPT | 12% of 420,000 active | chicken DT40 Tdp1-/-;hTDP1 cells + 20 nM CPT, ATP luminescence, 48 h | AID 686979 | Potency, µM (highest dose often 46.2 µM), for the others: top-dose activity change, negative = growth inhibition, hits mostly inhibitors; also: nearly all actives have a fitted effect of over 55% in size
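Cell growth measured by CellTiter-Glo luminescence after a minimum 48 h, 37 C compound exposure with 20 nM CPT in Tdp1-knockout DT40 cells stably expressing hTDP1, seeded 400/well; qHTS titration format.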
HT1080 IDH1KD tx = toxicity to HT-1080 IDH1 knockdown cells (counter line); HT-1080 IDH1 knockdown viability, ATP luminescence, 48 h; Potency, µM (highest dose often 46.1 µM), for the others: top-dose activity, negative = toxicity, most hits filed as cytotoxic; 2% of 360,000 active;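 also: 0% = DMSO wells and -100% = cell-free medium wells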
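HT-1080-IDH1KD cells (IDH1 knocked down), 750/well in RPMI with 5% FBS, treated with compound 48 h at 37 degrees C. Viability by CellTiter-Glo luminescence, normalised to DMSO and no-cell wells; concentration-response curves classed.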
TDP1 cell noCPT = qHTS for Inhibitors of human tyrosyl-DNA phosphodiesterase 1 (TDP1): qHTS in cells in absence of CPT | 15% of 420,000 active | Potency, µM (series often up to 46.2 µM), for the others: at the highest dose activity change, negative = growth inhibition, most hits filed as inhibitors | DT40 Tdp1-/- hTDP1 cells, no CPT, ATP luminescence, 48 h | AID 686978, 2013; also: nearly all actives have a fitted effect of over 55% in size
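Readout: luminescence from CellTiter-Glo after 30 min in the dark at RT. Cells: DT40 Tdp1-/- with stable hTDP1, 400/well. Exposure: compounds alone, ≥48 hr, 37 °C.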
HT1080NT lethal = kills 2HG-producing HT-1080-NT fibrosarcoma cells; HT-1080-NT fibrosarcoma viability, CellTiter-Glo ATP luminescence, 48 h; 1.6% of 360,000 active; Potency, µM (top dose mostly 46.1 µM), for inactives: at the highest dose activity, negative = less viability, usual class: cytotoxic; AID 686970;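 also: NT is the 2HG producing partner of a matched IDH1 knockdown line; 0% = DMSO-treated cells and -100% = media-only wells without cells; nearly all actives have a fitted effect of over 55% in size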
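Fibrosarcoma NT cells, 750 per well in 5% FBS RPMI, were exposed to compound for 48 hours. Viability: CellTiter-Glo luminescence.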
* marks the source's active call; other numbers are inactive results; i = inactive; ? = inconclusive; . = no result given; ! = not confirmed by another sample; [ ] = another dose, or the depositor's remark. In the library only some 19% were active in any assay of this set; here they are far more common. Calls follow the shape of the dose curve; as a rule, active = well fitted curve in the direction sought with a large enough effect; inconclusive = small, poorly fitted or top-dose-only effect, or another doubt; inactive = no such curve, though single readings can be large; an effect the other way counts as inactive or inconclusive. Unless noted, % is scaled to controls: 0 for no effect and ±100 for the full control effect; potency is read from the fitted curve at half-maximal effect.

SMILES	KB-V1 cytotox	KB-3-1 tox	TDP1 cell CPT	HT1080 IDH1KD tx	TDP1 cell noCPT	HT1080NT lethal
Cc1ccc(C)c(/C=N/Nc2nc3ccccc3c(=O)n2O)c1	i	i	?	-9.0%	?	-3.7%
CC(C)(C)C(=O)NC(Nc1cccc2cccnc12)C(Cl)(Cl)Cl (configuration not stated)	?	i	?	-26.4%	16.4µM*	-26.5%
COc1ccccc1CC1(C)C(=O)Nc2ccc(S(=O)(=O)NC3CCCCC3)cc21 (configuration not stated)	i	i	20.6µM*	-9.3%	?	-7.2%
COc1ccccc1OCC(=O)N1CCCC(Nc2ccc(F)c(F)c2)C1 (configuration not stated)	?	i	0.7%	1.2%	-4.6%	3.6%
COc1ccc(N2CCN(C(=O)CCn3cnc4onc(-c5ccc(F)cc5)c4c3=O)CC2)cc1	i	i	23.1µM*	.	?	.
COc1ccc(NC(=O)Cn2nnc(-c3nc(-c4ccncc4)no3)c2N)cc1OC	.	.	3.6%	.	-5.4%	.
O=C(COC(=O)CNS(=O)(=O)c1c(Cl)cccc1Cl)Nc1cccnc1Cl	i	i	-18.6%	9.0%	-18.7%	5.5%
O=c1c2ccccc2sn1-c1ccc(Cl)cc1Cl	14.6µM*	?	6.51µM*	?	2.91µM*	-21.0%
O=C(N/N=C/c1ccccn1)c1cc(-c2cccc3ccccc23)n[nH]1	i	i	?	-24.1%	-27.5%	-28.5%
CCCNc1nc(Nc2ccc([N+](=O)[O-])cc2)nc(N2CCOCC2)n1	i	i	12.6µM*	.	14.1µM*	.
N#Cc1cc(C(=O)c2cc(Br)ccc2O)cn(Cc2ccccc2)c1=O	i	i	?	-27.7%	20.6µM*	?
CCOC(=O)c1c2ccccc2[n+]([O-])n1[C@@H](C)C(N)=O	i	i	20.6µM*	7.7%	-6.7%	8.2%
c1cc2cc(-c3c(-c4ccc5c(c4)OCO5)noc3-c3ccsc3)ccc2[nH]1	20.6µM*!	?	?	?	3.16µM*!	-26.3%
Cc1c(Cl)cccc1NC(=O)Cn1nnc(-c2nc(-c3ccccc3)no2)c1N	.	.	12.7%	.	5.0%	.
Cc1cccc(N2CCN(C(=S)Nc3ccc4nc(N5CCN(C)CC5)cc(C)c4c3)CC2)c1C	?	?	1.3µM*	1.1%	1.03µM*	-9.6%
O=C(C=Cc1ccco1)c1ccco1	?	i	-16.0%	9.6%	-25.3%	9.4%
CCN(CC)CCCNC(=O)c1nn2c(C(F)(F)F)cc(-c3ccccc3)nc2c1Cl	i	i	?	8.3%	?	9.8%
COc1ccc(C2=NN(C3=NN=C(N)Cc4ncnn43)C(O)(C(F)(F)F)C2)cc1 (configuration not stated)	?	i	15.5%	0.0%	9.1%	22.7%
COc1cccc(-c2ncc3ccccc3c2COC(=O)c2ccc(Br)cc2)c1	i	i	-26.9%	0.1%	?	-17.4%
CCCN(CCC)CCCNC(=O)c1ccc(CS(=O)(=O)c2c(Cl)cccc2Cl)o1	i	i	-16.1%	-9.8%	5.6%	-0.3%
Cc1cc2c(cc1C)CSC(c1ccccc1OC(=O)C(C)C)SC2	i	i	?	6.6%	11.2µM*	0.7%
COc1ccc(Cn2c(-c3ccc(C)cc3)c[n+]3ccccc23)cc1	i	3.26µM*	1.03µM*	1.16µM*	0.92µM*	4.11µM*
O=C(CSc1ncccn1)N(Cc1cccnc1)C(CCc1ccccc1)c1nc2ccccc2[nH]1 (configuration not stated)	i	i	-25.1%	-3.8%	?	15.1%

Screening results (PubChem)
